TPT1 inh: Candida albicans TPT1 enzyme inhibitors, primary screen, biochemical, fluorescence polarization | tRNA 2'-phosphotransferase TPT1 (Candida albicans SC5314) | inhibition, % at 5 µM | recombinant caTPT1, FP RNA substrate dephosphorylation | 300,000 compounds, 0.81% hits;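 active = inhibition above the mean of all tested compounds plus 3 SD, set per screening campaign, cut at about 24% in these data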
Calb FLC: C. albicans growth inhibition with fluconazole, primary screen, CaCi-2 strain, Alamar Blue fluorescence | C. albicans CaCi-2 (fluconazole-resistant clinical isolate) + fluconazole, 48 h | growth inhibition, % (no concentration beside the values) | 300,000 compounds, 0.57% hits | AID 1979, 2009;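 active = growth inhibition above about 58% in most replicates, limit read from the data, passing the limit was not always enough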;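 also: all wells also contain fluconazole at 8 µg/ml as a sub-toxic cotreatment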
Rin1-Abl PPI inh: inhibitors of Rin1-Abl protein binding, primary screen, biochemical, TR-FRET; inhibition, % at 7.35 µM; 360,000 compounds, 0.4% hits; in the data active = inhibition above about 5%, passing the limit was not always enough
Rpn11 inh: Rpn11 (PSMD14) deubiquitinase inhibitors, primary screen, biochemical, fluorescence polarization, uHTS; human 26S proteasome, Ub4-pepOG fluorescence polarization; 20S core pre-blocked with epoxomicin; inhibition, % at 20 µM; 360,000 compounds, 0.59% hits;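 active = inhibition at 20 µM, scaled to each plate's controls, above about 33%, limit read from the data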
IDE cell inh: human IDE inhibitors in live cells, primary screen, fluorescence polarization, HEK cells, FAbetaB substrate. 320,000 compounds, 0.41% hits. Insulin-degrading enzyme (Homo sapiens), P14735. FAbetaB cleavage. inhibition, % at 5.59 µM;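 active = percent inhibition above the average of all tested compounds plus 3 SD, set per screening campaign, cut at about 16% in these data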;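 also: IDE supplied by intact live HEK cells; FP after avidin binding of uncleaved biotin substrate so inhibition keeps polarization high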
IDE cell activ: human IDE activators in live cells, primary screen, fluorescence polarization, HEK cells, FAbeta-B substrate; FAbeta-B cleavage; 0% vehicle, 100% cell-free pure enzyme wells; activation, % at 5.96 µM; 340,000 compounds, 0.073% hits; AID 493087, 2011;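 active = activation above the mean of all tested compounds plus 3 SD, set per screening campaign, cut at about 17% in these data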
Rpn11 confirm: Rpn11 (PSMD14) deubiquitinase inhibitors, confirmation, biochemical, fluorescence polarization, single concentration; shares compounds with Rpn11 inh; purified human 26S proteasome, Ub4-pepOG fluorescence polarization; proteasome pretreated with epoxomicin; inhibition, % at 20 µM; 1,900 compounds, 29% hits
MMP-2 inh: MMP-2 enzyme inhibition, confirmation, counter-screen for RPN11 inhibitor project, biochemical, fluorescence, single concentration; 1,900 compounds, 4% hits; shares compounds with Rpn11 inh; recombinant MMP-2, FRET peptide cleavage fluorescence; inhibition, % at 20 µM;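 also: human MMP-2 activated beforehand with APMA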
Thrombin FP: bovine thrombin protease inhibition, confirmation, counter-screen for Rpn11 inhibitor project, biochemical, fluorescence polarization, single concentration | shares compounds with Rpn11 inh | bovine thrombin cleavage of Ub4-pepOG | inhibition, % at 20 µM | 1,900 compounds, 13% hits | AID 602333, 2012;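 active = mean inhibition at least 40% at 20 µM, or signal 3 deviations below plate average, so some actives read negative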
Hits are given with their value; – = inactive; · = not tested or not shown. In the library only some 2.3% were active in any assay of this set; here they are far more common. Rule as the data show it, unless noted: active = inhibition above about 40%; inactive = the rest.

SMILES	TPT1 inh	Calb FLC	Rin1-Abl PPI inh	Rpn11 inh	IDE cell inh	IDE cell activ	Rpn11 confirm	MMP-2 inh	Thrombin FP
COc1cc(/C=C2/C(=N)N3C(=NC2=O)SN=C3S(=O)(=O)C(C)C)ccc1OC(=O)c1ccco1	–	–	–	47	–	–	–	–	–
COc1ccc(NC(=O)c2cc(OC)c(OC)cc2OC)c(S(=O)(=O)N2CCOCC2)c1	–	·	–	161	–	–	–	–	–
COc1ccc(CNCc2cn(-c3cccc(F)c3)nc2-c2ccc(C)o2)cc1	–	–	–	43	–	–	–	–	–
COc1ccc(-c2cc(-c3ccc(C)cc3)nc(SCc3nnc(-c4ccccc4)o3)c2C#N)cc1OC	–	–	–	122.4	–	–	–	–	–
Nc1nc(=S)ss1	·	·	–	–	·	–	·	·	·
O=c1c(O[C@@H]2O[C@H](CO)C(O)C2O)c(-c2ccc(O)c(O)c2)oc2cc(O)cc(O)c12 (stereo partly drawn)	·	·	–	–	–	–	·	·	·
CN(C)S(=O)(=O)c1ccc(C(=O)NCc2nc3ccccc3s2)cc1	–	–	–	34	–	–	–	–	–
COc1cccc(NC(=O)CN(C)C(C)C(=O)NC(C)c2ccc(Cl)cc2Cl)c1 (stereo not drawn)	·	·	–	–	·	–	·	·	·
COc1cc(C(=O)N2CCSCC2)ccc1OC1CCN(C(C)=O)CC1	–	–	–	–	–	–	·	·	·
Oc1c(C=Nc2cccnc2)sc2ccccc12	–	–	–	–	–	–	·	·	·
O=C(N=Nc1c(O)[nH]c2ccc([N+](=O)[O-])cc12)c1cc(-c2ccccc2Cl)nc2ccccc12	–	·	–	37	–	–	–	–	–
CCNC(=O)C1(C)CCCN(Cc2csc3ccccc23)C1 (stereo not drawn)	·	·	–	–	·	·	·	·	·
CSC1=NSC2=NC(=O)/C(=C\c3cccs3)C(=N)N12	–	–	–	–	–	–	·	·	·
CCOc1ccc(N(CC(=O)NC2CCCCC2)C(=O)CCC(=O)Nc2nc(C)cs2)cc1	–	–	–	130	–	–	–	–	–
O=C(Nc1ccc(N2CCCC2)cc1)c1cccc(Cl)c1Cl	–	–	–	51.6	–	–	–	–	–
COC(=O)C1=NNC2(C)C(=O)N(c3ccc(C)cc3)C(=O)C12 (stereo not drawn)	–	–	–	–	–	–	·	·	·
O=c1c2ccccc2c(C=NCc2ccccn2)c(O)n1-c1ccccc1	–	–	–	49	–	–	–	–	–
O=C(Nc1nc2nc(-c3ccccc3)cc(=O)n2[nH]1)c1ccccc1	–	–	–	–	–	–	·	·	·
Cc1ccc(Nc2nc(Cl)c(C=O)s2)cc1Cl	–	–	–	·	–	–	·	·	·
Cn1c(=O)c2cc(NC(=O)NCc3ccc(Cl)cc3Cl)ccc2n1Cc1ccc(F)cc1	·	·	–	–	·	·	·	·	·
CC(=O)Cn1c(C(F)(F)F)nc2ccccc21	–	–	–	–	–	–	·	·	·
CCCCOc1cccc(C(=O)N(Cc2ccco2)C2CCS(=O)(=O)C2)c1 (stereo not drawn)	–	–	–	–	–	–	·	·	·

High-throughput results (PubChem BioAssay)
